Our source for the relative viability values is the supplement of paper PMC6279402.

The test concerns A549. The test can be described thus: relative viability (normalised to negative control = 1, bortezomib = 0) (fraction); higher = less cytotoxic. The settings on record: inflammatory serum-free RHB-A with cytokines + LPS, 5 d + 24 h CellTiter-Blue. On the technique in general: Resazurin is reduced to fluorescent resorufin, in cell work by metabolically active cells.
Setting [1] is: compound 30 nM, GSK126 pretreatment: 5 uM GSK126.
Where [2] appears, read: compound 30 nM, GSK126 pretreatment: none (vehicle).
Setting [3] is: compound 300 nM, GSK126 pretreatment: 5 uM GSK126.
The mark [4] stands for this setting: compound 300 nM, GSK126 pretreatment: none (vehicle).

Each structure is given as a SMILES string. Where a name gives a salt, the structure may show the parent alone. ± gives the standard deviation of the averaged measurements.

Consider `O=C1c2c(O)ccc(O)c2C(=O)c2c(NCCNCCO)ccc(NCCNCCO)c21` [Mitoxantrone; Mitoxantrone dihydrochloride], for which the relative viability under setting [1] came out at 0.483 ± 0.02, the relative viability under setting [2] came out at 0.376 ± 0.022, the relative viability under setting [3] is 0.148 ± 0.013 and the relative viability under setting [4] worked out at 0.137 ± 0.008.

As to `CC(C)CC(=O)Nc1n[nH]c2c1CN(C(=O)C1CCN(C)CC1)C2(C)C`, the relative viability by setting is: under setting [1], 0.84 ± 0.097; under setting [2], 0.829 ± 0.069; under setting [3], 0.761 ± 0.077; under setting [4], 0.787 ± 0.033.

Turning to `COc1ccc(-c2cc3c(C)nc(N)nc3n(C3CCC(OCCO)CC3)c2=O)cn1` (stereo not drawn), the relative viability was found to be 0.617 ± 0.071 under setting [1], 0.634 ± 0.063 under setting [2], 0.0912 ± 0.017 under setting [3] and 0.087 ± 0.014 under setting [4].

Turning to `FC(F)(F)c1ccc(/C=C/c2nc(COc3ccc(CCCCn4ccnn4)cc3)co2)cc1` [Mubritinib (TAK 165)], the relative viability runs as follows: under setting [1], 0.798 ± 0.028; under setting [2], 0.837 ± 0.061; under setting [3], 0.561 ± 0.081; under setting [4], 0.94 ± 0.011.

In the case of `Cc1ccc(NC(=O)c2cccc(N(C)C)c2)cc1NC(=O)c1ccc(O)cc1`, the relative viability runs as follows: under setting [1], 0.965 ± 0.086; under setting [2], 1.02 ± 0.11; under setting [3], 1.19 ± 0.13; under setting [4], 1.15 ± 0.042.

Consider `COc1ccc(S(=O)(=O)N(C(C)=O)c2ccccc2/C=C/c2cc[n+]([O-])cc2)cc1`, for which the relative viability runs as follows: under setting [1], 0.924 ± 0.032; under setting [2], 0.914 ± 0.033; under setting [3], 0.663 ± 0.032; under setting [4], 0.623 ± 0.056.

As for `Cc1ccc([N+](=O)[O-])cc1S(=O)(=O)N(C)/N=C/c1cnc2ccc(Br)cn12` [PIK-75 Hydrochloride], the relative viability by setting is: under setting [1], 0.0451 ± 0.0082; under setting [2], 0.101 ± 0.062; under setting [3], -0.00172 ± 0.0047; under setting [4], -0.00104 ± 0.0047.

With `Clc1ccc(Nc2nnc(Cc3ccncc3)c3ccccc23)cc1` [Vatalanib], the relative viability reads like this: under setting [1], 0.822 ± 0.036; under setting [2], 0.791 ± 0.044; under setting [3], 0.84 ± 0.074; under setting [4], 0.874 ± 0.05.

Regarding `O=C(CCBr)N1CCN(C(=O)CCBr)CC1` [Pipobroman], the relative viability reads like this: under setting [1], 0.735 ± 0.045; under setting [2], 0.705 ± 0.026; under setting [3], 0.725 ± 0.096; under setting [4], 0.822 ± 0.12.

As for `Cc1c(CN2CCN(C(=O)[C@H](C)O)CC2)sc2c(N3CCOCC3)nc(-c3cnc(N)nc3)nc12`, the relative viability by setting is: under setting [1], 0.678 ± 0.048; under setting [2], 0.754 ± 0.063; under setting [3], 0.15 ± 0.033; under setting [4], 0.172 ± 0.013.

For `Nc1nc2[nH]cnc2c(=S)[nH]1` [Thioguanine], the relative viability under setting [1] turned out to be 0.978 ± 0.039, the relative viability under setting [2] turned out to be 0.929 ± 0.043, the relative viability under setting [3] came to 0.917 ± 0.045 and the relative viability under setting [4] was 1 ± 0.073.

Regarding `CS(=O)(=O)OCCCCOS(C)(=O)=O` [Busulfan], the relative viability was 0.889 ± 0.017 under setting [1], 0.865 ± 0.038 under setting [2], 0.916 ± 0.067 under setting [3] and 0.893 ± 0.024 under setting [4].

Consider `CN(N=O)C(=O)N[C@@H]1[C@@H](O)[C@H](O)[C@@H](CO)O[C@@H]1O` [Streptozocin], for which the relative viability reads like this: under setting [1], 0.985 ± 0.071; under setting [2], 0.903 ± 0.13; under setting [3], 1.01 ± 0.15; under setting [4], 1.08 ± 0.088.

In the case of `O=c1[nH]c(=O)n([C@H]2C[C@H](O)[C@@H](CO)O2)cc1F` [Floxuridine], the relative viability reads like this: under setting [1], 0.895 ± 0.018; under setting [2], 0.886 ± 0.058; under setting [3], 0.903 ± 0.037; under setting [4], 0.908 ± 0.05.

On to `Oc1ncnc2[nH]ncc12` [Allopurinol], for which the relative viability under setting [1] is 0.988 ± 0.076, the relative viability under setting [2] is 0.996 ± 0.03, the relative viability under setting [3] stood at 0.952 ± 0.11 and the relative viability under setting [4] was found to be 0.974 ± 0.066.

As for `CO[C@H]1C(=O)[C@]2(C)[C@@H](OC)C[C@H]3OC[C@@]3(OC(C)=O)[C@H]2[C@H](OC(=O)c2ccccc2)[C@]2(O)C[C@H](OC(=O)[C@H](O)[C@@H](NC(=O)OC(C)(C)C)c3ccccc3)C(C)=C1C2(C)C` [Cabazitaxel], the relative viability by setting is: under setting [1], 0.487 ± 0.065; under setting [2], 0.349 ± 0.054; under setting [3], 0.541 ± 0.061; under setting [4], 0.421 ± 0.077.

For the molecule `Clc1ccc(C2(c3ccc(-c4cn[nH]c4)cc3)CCNCC2)cc1`, the relative viability worked out at 0.706 ± 0.086 under setting [1], 0.77 ± 0.055 under setting [2], 0.734 ± 0.044 under setting [3] and 0.854 ± 0.012 under setting [4].

Regarding `Cc1cnc(NC(=O)Nc2cc(Br)c(C)cc2OC[C@@H]2CNCCO2)cn1`, the relative viability under setting [1] came out at 0.539 ± 0.03, the relative viability under setting [2] turned out to be 0.607 ± 0.081, the relative viability under setting [3] came to 0.414 ± 0.05 and the relative viability under setting [4] was determined as 0.338 ± 0.028.

Regarding `COc1cc2c(Nc3ccc(NC(=O)c4ccccc4)cc3)ncnc2cc1OCCCN1CCOCC1`, the relative viability turned out to be 1.04 ± 0.053 under setting [1], 0.992 ± 0.1 under setting [2], 0.963 ± 0.07 under setting [3] and 0.9853 ± 0.0095 under setting [4].

With `Cc1cc(Nc2cc(CN3CCOCC3)c3nc(C)c(Cc4ccc(Cl)cc4F)n3n2)n[nH]1`, the relative viability under setting [1] is 0.974 ± 0.13, the relative viability under setting [2] was determined as 0.988 ± 0.062, the relative viability under setting [3] worked out at 1.24 ± 0.078 and the relative viability under setting [4] stood at 1.23 ± 0.03.

As to `CC[C@@H]1C(=O)N(C)c2cnc(Nc3ccc(C(=O)NC4CCC(N5CCN(CC6CC6)CC5)CC4)cc3OC)nc2N1C(C)C` (stereo partly drawn) [BI6727 (Volasertib)], the relative viability was 0.404 ± 0.1 under setting [1], 0.38 ± 0.095 under setting [2], 0.227 ± 0.042 under setting [3] and 0.249 ± 0.097 under setting [4].

Consider `Cc1nc(Nc2ncc(C(=O)Nc3c(C)cccc3Cl)s2)cc(N2CCN(CCO)CC2)n1` [Dasatinib], for which the relative viability under setting [1] was 0.89 ± 0.089, the relative viability under setting [2] is 0.882 ± 0.093, the relative viability under setting [3] worked out at 1.03 ± 0.077 and the relative viability under setting [4] is 0.956 ± 0.12.

For `Cc1[nH]nc2ccc(-c3cncc(OC[C@@H](N)Cc4ccccc4)c3)cc12`, the relative viability amounted to 0.871 ± 0.14 under setting [1], 0.766 ± 0.094 under setting [2], 0.17 ± 0.011 under setting [3] and 0.273 ± 0.056 under setting [4].

Turning to `Nc1ncnc2c1c(-c1cccc(OCc3ccccc3)c1)cn2C1CC(CN2CCCC2)C1` (stereo not drawn), the relative viability was 0.733 ± 0.037 under setting [1], 0.748 ± 0.028 under setting [2], 0.287 ± 0.021 under setting [3] and 0.333 ± 0.059 under setting [4].

`COc1cc2nccc(Oc3ccc(NC(=O)Nc4cc(C)on4)c(Cl)c3)c2cc1OC` [AV-951(Tivozanib)]: the relative viability reads like this: under setting [1], 0.919 ± 0.12; under setting [2], 0.927 ± 0.12; under setting [3], 1.1 ± 0.11; under setting [4], 1.18 ± 0.18.

`C[C@@H](Oc1cc(-n2cnc3ccc(CN4CCN(C)CC4)cc32)sc1C(N)=O)c1ccccc1C(F)(F)F`: the relative viability under setting [1] was determined as 0.481 ± 0.028, the relative viability under setting [2] was 0.326 ± 0.05, the relative viability under setting [3] worked out at 0.517 ± 0.02 and the relative viability under setting [4] amounted to 0.363 ± 0.072.

With `Cc1cc(C(=O)NOCCO)c(Nc2ccc(I)cc2F)n(C)c1=O`, the relative viability is, setting by setting: under setting [1], 0.137 ± 0.0076; under setting [2], 0.158 ± 0.004; under setting [3], 0.0557 ± 0.021; under setting [4], 0.0366 ± 0.01.
